Reference: PubChem BioAssay (Tox21)
A number with no mark means an inactive call. Results filed as inconclusive are left out. Where a call stands in place of a potency, no number is given. The source made the active and inactive calls. The call rests on the fitted dose curve.

Tests used:
[1] = biological target: Acetylcholinesterase (Homo sapiens) (UniProt P22303); test: Acetylcholinesterase (AChE) small molecule antagonists: colormetric cell-based qHTS assay (AID 1347395); further: nearly all actives have a fitted effect of over 30% in size
Acetylcholinesterase (Homo sapiens), sequence (P22303 whole entry, looked up): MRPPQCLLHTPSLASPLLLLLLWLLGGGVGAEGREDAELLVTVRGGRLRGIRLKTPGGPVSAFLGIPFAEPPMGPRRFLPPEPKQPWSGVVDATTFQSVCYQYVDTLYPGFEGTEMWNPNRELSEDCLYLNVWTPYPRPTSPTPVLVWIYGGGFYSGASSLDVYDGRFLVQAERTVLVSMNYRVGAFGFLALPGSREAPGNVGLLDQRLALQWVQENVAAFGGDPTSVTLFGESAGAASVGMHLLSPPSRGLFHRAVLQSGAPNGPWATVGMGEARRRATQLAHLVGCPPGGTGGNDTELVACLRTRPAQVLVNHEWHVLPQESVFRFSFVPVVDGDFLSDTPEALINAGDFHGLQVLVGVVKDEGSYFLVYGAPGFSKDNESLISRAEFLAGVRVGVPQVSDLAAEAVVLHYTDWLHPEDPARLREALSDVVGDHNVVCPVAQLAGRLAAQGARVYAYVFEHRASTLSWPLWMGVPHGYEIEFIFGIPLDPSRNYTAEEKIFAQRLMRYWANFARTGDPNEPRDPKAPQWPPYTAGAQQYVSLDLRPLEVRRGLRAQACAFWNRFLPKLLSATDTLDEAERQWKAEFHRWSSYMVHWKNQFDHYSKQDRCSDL
How it was run: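 Endogenous AChE of human neuroblastoma SH-SY5Y cells was measured with an Ellman-type DTNB/acetylthiocholine mix. Compound pretreatment lasted 30 min at 37 C; substrate reaction ran 90 min at 37 C.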

[2] = biological target: Acetylcholinesterase (Homo sapiens) (UniProt P22303); test: Acetylcholinesterase (AChE) small molecule antagonists: enzyme-based qHTS assay (AID 1347397); conditions: Potency: AChE enzyme activity inhibition; outcome: AChE enzyme activity inhibition; further: nearly all actives have a fitted effect of over 55% in size; further: potency means the concentration at half of the fitted maximal effect
How it was run: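 Absorbance-based detection of thiocholine with DTNB served as the read-out. Recombinant human AChE was exposed to compound for 30 min at RT before a 10 min RT incubation with acetylthiocholine.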

[3] = biological target: Acetylcholinesterase (Homo sapiens) (UniProt P22303); test: Acetylcholinesterase (AChE) small molecule antagonists: fluorescence cell-based qHTS assay (AID 1347398); conditions: Potency: AChE activity; outcome: AChE activity; further: nearly all actives have a fitted effect of over 50% in size; further: potency means the concentration at half of the fitted maximal effect
How it was run: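 Fluorimetric cell-based assay: intact SH-SY5Y cells, 30 min compound preincubation at 37 C, acetylthiocholine substrate with thiol probe Thiolite Green, 40 min RT development, fluorescence 490/520 nm.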

[4] = biological target: Acetylcholinesterase (Homo sapiens) (UniProt P22303); test: Acetylcholinesterase (AChE) small molecule antagonists: enzyme-based qHTS assay with human liver microsomes (AID 1347399); conditions: Potency: qHTS inhibition; outcome: qHTS inhibition; further: nearly all actives have a fitted effect of over 60% in size
How it was run: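 Recombinant human AChE (50 mU/mL in the enzyme mix) and human liver microsomes (0.25 mg/mL final) were preincubated with compound and NADPH (0.25 mg/mL final) for 30 min at 37 C. Acetylthiocholine/DTNB was then added; thiocholine was read colorimetrically after 10 min at room temperature.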

## CCCOCCO
[1]
  Potency: inactive
[2]
  Potency: inactive
[3]
  Potency: inactive
[4]
  Potency: inactive

## Clc1cccc(Cl)n1
[1]
  Potency: inactive
[2]
  Potency: inactive
[3]
  Potency: inactive
[4]
  Potency: inactive

## O=C1Nc2ccc([N+](=O)[O-])cc2C1=O
[1]
  Potency: inactive
[2]
  Potency: inactive
[3]
  Potency: inactive
[4]
  Potency: inactive

## O=C(OCc1ccccc1)c1ccccc1O
[1]
  Potency: inactive
[2]
  Potency: inactive
[3]
  Potency: inactive
[4]
  Potency: inactive

## COc1ccc(/C=N/NC(=O)c2ccncc2)cc1OC
[1]
  Potency: inactive
[2]
  Potency: inactive
[3]
  Potency: inactive
[4]
  Potency: inactive

## CC(C)CNCC(C)C
[1]
  Potency: inactive
[2]
  Potency: inactive
[3]
  Potency: inactive
[4]
  Potency: inactive

## CCCCCCC(C)(C)S
[1]
  Potency: inactive
[2]
  Potency: inactive
[3]
  Potency: inactive
[4]
  Potency: inactive

## CCOC(=O)C(=O)CCCCCCl
[1]
  Potency: inactive
[2]
  Potency: inactive
[3]
  Potency: inactive
[4]
  Potency: inactive

## CCOc1ccc2c(c1)C(C)=CC(C)(C)N2
[1]
  Potency: inactive
[2]
  Potency: inactive
[3]
  Potency: inactive
[4]
  Potency: inactive

## C[C@@H]1C[C@H]2O[C@@]3(O[C@@H]2C(C)(C)O)[C@H](O)[C@@]2(C)[C@@H]4CC[C@H]5C(C)(C)[C@@H](O[C@@H]6OC[C@@H](O)[C@H](O)[C@H]6O)CC[C@@]56C[C@@]46CC[C@]2(C)[C@@H]13
[1]
  Potency: inactive
[2]
  Potency: inactive
[3]
  Potency: inactive
[4]
  Potency: inactive

## CC1(C)[C@@H]2CC[C@]3(C2)[C@@H]1C(=O)CCC3(C)C
[1]
  Potency: inactive
[2]
  Potency: inactive
[3]
  Potency: inactive
[4]
  Potency: inactive

## CC(C)Cc1ccc(C(C)C(=O)O)cc1 (stereo not given)
[1]
  Potency: inactive
[2]
  Potency: inactive
[3]
  Potency: inactive
[4]
  Potency: inactive

## CC(C)=CCC/C(C)=C/CC/C(C)=C/C(=O)OCC(=O)[C@@]1(O)CC[C@H]2[C@@H]3CCC4=CC(=O)C=C[C@]4(C)[C@H]3[C@@H](O)C[C@@]21C
[1]
  Potency: inactive
[2]
  Potency: inactive
[3]
  Potency: inactive
[4]
  Potency: inactive

## O=C1OC(=O)c2cc(-c3ccc4c(c3)C(=O)OC4=O)ccc21
[1]
  Potency: inactive
[2]
  Potency: inactive
[3]
  Potency: inactive
[4]
  Potency: inactive

## C[C@H]1C[C@H]2[C@@H]3CCC4=CC(=O)C=C[C@]4(C)[C@H]3C(=O)C[C@]2(C)[C@@]1(O)C(=O)CO
[1]
  Potency: inactive
[2]
  Potency: inactive
[3]
  Potency: inactive
[4]
  Potency: inactive

## O=c1[nH]nc(-c2ccc([N+](=O)[O-])o2)o1
[1]
  Potency: inactive
[2]
  Potency: inactive
[3]
  Potency: inactive
[4]
  Potency: inactive

## Cc1cc(Nc2ccc(O)cc2)ccc1N
[1]
  Potency: inactive
[2]
  Potency: inactive
[3]
  Potency: inactive
[4]
  Potency: inactive

## CC(=O)Nc1ccc(N)cc1
[1]
  Potency: inactive
[2]
  Potency: inactive
[3]
  Potency: inactive
[4]
  Potency: inactive

## CCCS(=O)c1ccc2nc(NC(=O)OC)[nH]c2c1 (stereo not given)
[1]
  Potency: inactive
[2]
  Potency: inactive
[3]
  Potency: inactive
[4]
  Potency: inactive

## COc1cc(S(N)(=O)=O)cc(C(=O)O)c1OC
[1]
  Potency: inactive
[2]
  Potency: inactive
[3]
  Potency: inactive
[4]
  Potency: inactive

## CCCC[C@H]1CN(CC2CCOCC2)C(=O)OC12CCN(C1(C)CCN(C(=O)c3c(C)ncnc3C)CC1)CC2
[1]
  Potency: inactive
[2]
  Potency: inactive
[3]
  Potency: inactive
[4]
  Potency: inactive

## CCOc1ccccc1C(N)=O
[1]
  Potency: inactive
[2]
  Potency: inactive
[3]
  Potency: inactive
[4]
  Potency: inactive

## CCCCC(CC)CN=C(N)NC(N)=NCCCCCCN=C(N)NC(N)=NCC(CC)CCCC (stereo not given)
[1]
  Potency: inactive
[2]
  Potency: 17.4 µM (active)
[3]
  Potency: 13.8 µM (active)
[4]
  Potency: inactive

## NS(=O)(=O)c1cc2c(cc1Cl)NCNS2(=O)=O
[1]
  Potency: inactive
[2]
  Potency: inactive
[3]
  Potency: inactive
[4]
  Potency: inactive

## CC/C=C\C#N
[1]
  Potency: inactive
[2]
  Potency: inactive
[3]
  Potency: inactive
[4]
  Potency: inactive

## CC/C=C\CC1=C(C)CCC1=O
[1]
  Potency: inactive
[2]
  Potency: inactive
[3]
  Potency: inactive
[4]
  Potency: inactive

## CCCCC(CC)COC(=O)C(C#N)=C(c1ccccc1)c1ccccc1 (stereo not given)
[1]
  Potency: inactive
[2]
  Potency: inactive
[3]
  Potency: inactive
[4]
  Potency: inactive

## c1ccc(CCCc2ccncc2)cc1
[1]
  Potency: inactive
[2]
  Potency: inactive
[3]
  Potency: inactive
[4]
  Potency: inactive

## CC(C)CCCC(=O)O
[1]
  Potency: inactive
[2]
  Potency: inactive
[3]
  Potency: inactive
[4]
  Potency: inactive

## O=C1O[C@H](CO)[C@@H](O)[C@H](O)[C@H]1O
[1]
  Potency: inactive
[2]
  Potency: inactive
[3]
  Potency: inactive
[4]
  Potency: inactive

## CCOCOCC
[1]
  Potency: inactive
[2]
  Potency: inactive
[3]
  Potency: inactive
[4]
  Potency: inactive

## Cc1oc(-c2ccccc2)nc1CCOc1ccc(C[C@H](Nc2ccccc2C(=O)c2ccccc2)C(=O)O)cc1
[1]
  Potency: inactive
[2]
  Potency: 56.4 µM (active)
[3]
  Potency: inactive
[4]
  Potency: inactive

## Cc1ccnc(NS(=O)(=O)c2ccc(N)cc2)n1
[1]
  Potency: inactive
[2]
  Potency: inactive
[3]
  Potency: inactive
[4]
  Potency: inactive

## C=C(C)C(=O)OCC(CC)(COC(=O)C(=C)C)COC(=O)C(=C)C
[1]
  Potency: inactive
[2]
  Potency: inactive
[3]
  Potency: inactive
[4]
  Potency: inactive

## CSCC[C@H](NC(=O)[C@H](Cc1c[nH]c2ccccc12)NC(=O)CCNC(=O)OC(C)(C)C)C(=O)N[C@@H](CC(=O)O)C(=O)N[C@@H](Cc1ccccc1)C(N)=O
[1]
  Potency: inactive
[2]
  Potency: inactive
[3]
  Potency: inactive
[4]
  Potency: inactive

## C=CCNc1nc(NCC=C)nc(N2CCN(C(c3ccc(F)cc3)c3ccc(F)cc3)CC2)n1
[1]
  outcome: inactive
[2]
  outcome: inactive
[3]
  outcome: inactive
[4]
  outcome: inactive

## O=S(=O)(O)c1ccc(O)cc1
[1]
  Potency: inactive
[2]
  Potency: inactive
[3]
  Potency: inactive
[4]
  Potency: inactive

## CN1CCN(c2c(F)cc3c(=O)c(C(=O)O)cn4c3c2SCC4)CC1
[1]
  Potency: inactive
[2]
  Potency: inactive
[3]
  Potency: inactive
[4]
  Potency: inactive

## Nc1ccc(S(=O)(=O)Nc2ccc(Cl)nn2)cc1
[1]
  Potency: inactive
[2]
  Potency: inactive
[3]
  Potency: inactive
[4]
  Potency: inactive

## Cc1ccnc2c1NC(=O)c1cccnc1N2C1CC1
[1]
  Potency: inactive
[2]
  Potency: inactive
[3]
  Potency: inactive
[4]
  Potency: inactive

## CCCCCCCCCCCCO
[1]
  Potency: inactive
[2]
  Potency: inactive
[3]
  Potency: inactive
[4]
  Potency: inactive

## O=C(O[C@@H]1Cc2c(O)cc(O)cc2O[C@@H]1c1cc(O)c(O)c(O)c1)c1cc(O)c(O)c(O)c1
[1]
  Potency: inactive
[2]
  Potency: inactive
[3]
  Potency: inactive
[4]
  Potency: inactive

## Cc1ccc(O)c2ncccc12
[1]
  Potency: inactive
[2]
  Potency: inactive
[3]
  Potency: inactive
[4]
  Potency: inactive

## Cc1ccc(O)c(-n2nc3ccccc3n2)c1
[1]
  Potency: inactive
[2]
  Potency: inactive
[3]
  Potency: inactive
[4]
  Potency: inactive

## O=C(NCCN1CCOCC1)c1ccc(Cl)cc1
[1]
  Potency: inactive
[2]
  Potency: inactive
[3]
  Potency: inactive
[4]
  Potency: inactive

## CC1=C(C(=O)OC(C)C)C(c2cccc([N+](=O)[O-])c2)C(C(=O)OC2CN(C(c3ccccc3)c3ccccc3)C2)=C(N)N1 (stereo not given)
[1]
  Potency: inactive
[2]
  Potency: inactive
[3]
  Potency: inactive
[4]
  Potency: inactive

## C=C[C@H]1CN2CC[C@H]1C[C@@H]2[C@@H](O)c1ccnc2ccc(OC)cc12
[1]
  Potency: inactive
[2]
  Potency: inactive
[3]
  Potency: inactive
[4]
  Potency: inactive

## CC1(C)[C@H]2CC[C@]1(C)[C@H](O)C2
[1]
  Potency: inactive
[2]
  Potency: inactive
[3]
  Potency: inactive
[4]
  Potency: inactive

## NCCO
[1]
  Potency: inactive
[2]
  Potency: inactive
[3]
  Potency: inactive
[4]
  Potency: inactive

## CC(C)(C)C1CCCCC1O (stereo not given)
[1]
  Potency: inactive
[2]
  Potency: inactive
[3]
  Potency: inactive
[4]
  Potency: inactive

## CCc1nn(C2CCCCC2)c2cc(C3(C#N)CCC(C(=O)O)CC3)ccc12 (stereo not given)
[1]
  Potency: inactive
[2]
  Potency: inactive
[3]
  Potency: inactive
[4]
  Potency: inactive

## CCCCCCC(C)OC(=O)COc1nc(F)c(Cl)c(N)c1Cl (stereo not given)
[1]
  Potency: inactive
[2]
  Potency: inactive
[3]
  Potency: inactive
[4]
  Potency: inactive

## CC1=CCC(=O)O1
[1]
  Potency: inactive
[2]
  Potency: inactive
[3]
  Potency: inactive
[4]
  Potency: inactive

## CCCCCCCCCOS(=O)(=O)O
[1]
  Potency: inactive
[2]
  Potency: inactive
[3]
  Potency: inactive
[4]
  Potency: inactive

## O=C(O)CCSSCCC(=O)O
[1]
  Potency: inactive
[2]
  Potency: inactive
[3]
  Potency: inactive
[4]
  Potency: inactive

## Cc1ccc(S(=O)(=O)N=C=O)cc1
[1]
  Potency: inactive
[2]
  Potency: inactive
[3]
  Potency: inactive
[4]
  Potency: inactive

## Cc1cc(Cl)c(C)cc1Cl
[1]
  Potency: inactive
[2]
  Potency: inactive
[3]
  Potency: inactive
[4]
  Potency: inactive

## CN(C)c1ccc(Cc2ccc(N(C)C)cc2)cc1
[1]
  Potency: inactive
[2]
  Potency: inactive
[3]
  Potency: inactive
[4]
  Potency: inactive

## CCCCCCCCCCCCCOC(=O)CCSCCC(=O)OCCCCCCCCCCCCC
[1]
  activity, negative = inhibition: 3.05% [at 23.6 µM]
[2]
  activity change, negative = inhibition: 1.34% [at 23.6 µM]
[3]
  activity change, negative = inhibition: -0.492% [at 23.8 µM]
[4]
  activity change, negative = inhibition: 0.346% [at 23.6 µM]

## O=C(O)Cc1ccccc1Nc1c(Cl)cccc1Cl
[1]
  Potency: inactive
[2]
  Potency: inactive
[3]
  Potency: inactive
[4]
  Potency: inactive
